These results are taken from PubChem BioAssay.

Each structure is given as a SMILES string. For part of these data: Potency and affinity values are given separately. The source made the active and inactive calls.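 The calls were made as follows, unless noted: active = fitted half-maximal concentration within the tested range, moderate curve steepness, significant signal drop, and little compound fluorescence or bead-linkage interference; inactive = the rest.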

The target of test [1] is Cell division control protein 42 homolog (Homo sapiens) (UniProt P60953). Description: activated mutant Cdc42 GTP-binding inhibitors, dose response, biochemical, multiplex bead flow cytometry, Bodipy-FL-GTP (AID 1333;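 active = fitted half-maximal concentration within the tested dose range, moderate curve steepness, a statistically real signal drop, and little compound fluorescence or tag-binding interference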). The following applies: bead-based flow cytometry; series mostly up to 100 µM. (Flow cytometry measures light scatter and fluorescence of single cells or particles in a stream.)
Cell division control protein 42 homolog (Homo sapiens), sequence (P60953 whole entry, looked up): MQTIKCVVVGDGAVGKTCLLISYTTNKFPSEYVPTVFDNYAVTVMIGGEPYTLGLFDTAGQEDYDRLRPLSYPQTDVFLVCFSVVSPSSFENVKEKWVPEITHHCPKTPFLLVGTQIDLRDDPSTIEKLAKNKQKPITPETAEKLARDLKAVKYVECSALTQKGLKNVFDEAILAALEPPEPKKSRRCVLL

Test [2] has the same target. Description: wildtype Cdc42 GTP-binding inhibitors, dose response, biochemical, multiplex bead flow cytometry, Bodipy-FL-GTP (AID 1334). The conditions noted are these: bead-based flow cytometry, Bodipy-FL-GTP binding to GST-Cdc42; at 100 µM (top of the series) unless noted.
Test [3] concerns the target GTPase HRas (Homo sapiens) (UniProt P01112). Description: inhibitors of GTP binding to wildtype Ras, dose response, biochemical, multiplex bead flow cytometry (AID 1335;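 active = fitted half-maximal concentration within 10 nM to 100 µM, steepness 0.5 to 2, significant signal drop, low assay interference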). The conditions noted are these: bead-based flow cytometry, Bodipy-GTP binding to GST-Ras; at 100 µM (top of the series) unless noted.
Test [4] concerns Ras-related protein Rab-7a (dog), GTP binding. Description: Rab7 GTP binding inhibitors, potency, dose response, biochemical, wildtype, multiplex bead flow cytometry (AID 1336; call rule not given here). The following applies: bead-based flow cytometry, fluorescent GTP binding to Rab7; series mostly up to 100 µM.
Test [5] concerns the target Ras-related C3 botulinum toxin substrate 1 (Homo sapiens) (UniProt P63000). Description: wildtype Rac1 GTP binding inhibitors, dose response, biochemical, multiplex bead flow cytometry (AID 1340;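 active = dose curve with midpoint inside tested range, moderate steepness, plateau gap beyond fit error, low compound glow and bead-link interference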). The following applies: GST-Rac1 beads, Bodipy-FL-GTP binding; at 100 µM (top of the series) unless noted.
Test [6] has as its target GTPase HRas (Homo sapiens) (UniProt P01112). Description: activated Ras mutant GTP binding inhibitors, dose response, biochemical, multiplex bead flow cytometry (AID 1341;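 active = dose-response curve with midpoint inside the tested range, moderate steepness, significant amplitude and little compound fluorescence or bead-attachment interference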;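 also: GST-tagged constitutively activated Ras mutant immobilized on beads and multiplexed with other GTPases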). The conditions noted are these: bead-based flow cytometry, Bodipy-FL-GTP binding; series mostly up to 100 µM.

GTPase HRas (Homo sapiens), sequence (P01112 whole entry, looked up): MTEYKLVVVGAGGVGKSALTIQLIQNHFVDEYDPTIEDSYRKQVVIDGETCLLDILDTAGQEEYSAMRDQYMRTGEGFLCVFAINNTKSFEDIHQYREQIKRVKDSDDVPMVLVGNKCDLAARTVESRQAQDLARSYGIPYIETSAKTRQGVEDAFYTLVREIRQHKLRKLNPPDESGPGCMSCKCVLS

In the case of `Cc1ccc(C2C(C#N)C(C#N)N3CCCN23)cc1` (stereo not given), the molecule was classed as inactive in test [1], in test [4] and in test [6]. The fluorescence, percent of control (lower = inhibition) in test [2] is 99.2%. This molecule displayed a GTP binding, percent of control in test [3] of 156%. Also, the GTP binding signal, raw median fluorescence (lower = inhibition) (MCF (arbitrary fluorescence units)) in test [5] came out at 200.

In the case of `CS(=O)(=O)c1ccc(C(=O)OCc2nnc(-c3ccccc3)o2)cc1[N+](=O)[O-]`, the result in test [1], in test [4] and in test [6] was inactive. Moreover, in test [2], the fluorescence, percent of control (lower = inhibition) came out at 22.4%. In test [3], the GTP binding, percent of control was determined as 81.7%. Also, the GTP binding signal, raw median fluorescence (lower = inhibition) (MCF (arbitrary fluorescence units)) in test [5] came out at 259.

As to `COc1cccc(C(=O)O)c1OCc1ccccc1Br`, the outcome in test [1], in test [4] and in test [6] was inactive. Also, the fluorescence, percent of control (lower = inhibition) in test [2] came to 57%. Also, the GTP binding, percent of control in test [3] was 201%. Moreover, in test [5], the GTP binding signal, raw median fluorescence (lower = inhibition) (MCF (arbitrary fluorescence units)) was 53.6.

In the case of `OCCC1CN(Cc2cccc(O)c2)CCN1CCc1ccccc1` (stereo not given), the molecule was called inactive in test [1], in test [4] and in test [6]. In addition, the fluorescence, percent of control (lower = inhibition) in test [2] amounted to 40.6%. Also, the GTP binding, percent of control in test [3] is 90.6%. This molecule gave a GTP binding signal, raw median fluorescence (lower = inhibition) (MCF (arbitrary fluorescence units)) in test [5] of 342.

Regarding `CC(C)(C)CC(=O)NC(=S)NCc1ccco1`, the molecule was called inactive in test [1], in test [4] and in test [6]. The fluorescence, percent of control (lower = inhibition) in test [2] came to 41.6%. The GTP binding, percent of control in test [3] is 90.5%. Further, in test [5], the GTP binding signal, raw median fluorescence (lower = inhibition) (MCF (arbitrary fluorescence units)) turned out to be 312.

Take `COc1nc(Nc2ccc(O)cc2)nc(OC(C(F)(F)F)C(F)(F)F)n1`: the result in test [1], in test [4] and in test [6] was inactive. In test [2], the fluorescence, percent of control (lower = inhibition) turned out to be 101%. The molecule further showed a GTP binding, percent of control in test [3] of 161%. Moreover, the GTP binding signal, raw median fluorescence (lower = inhibition) (MCF (arbitrary fluorescence units)) in test [5] was 172.

As to `O=C(O)c1ccc(CNCc2ccccc2Cl)s1`, the result in test [1], in test [4] and in test [6] was inactive. In test [2], the fluorescence, percent of control (lower = inhibition) came out at 62%. The same molecule registered a GTP binding, percent of control in test [3] of 86.6%. In test [5], this molecule registered a GTP binding signal, raw median fluorescence (lower = inhibition) (MCF (arbitrary fluorescence units)) of 32.2.

For the molecule `O=C(O)C1C(C(=O)Nc2ccc(Cl)cc2)C2C=CC1C21CC1` (stereo not given), the molecule was classed as inactive in test [1], in test [4] and in test [6]. Also, in test [2], the fluorescence, percent of control (lower = inhibition) came to 86.8%. This molecule also returned a GTP binding, percent of control in test [3] of 149%. In test [5], the GTP binding signal, raw median fluorescence (lower = inhibition) (MCF (arbitrary fluorescence units)) was determined as 173.

Regarding `C=CCn1c(SCC(=O)Nc2ccc3c(c2)OCO3)nnc1-c1cc(Br)ccc1O`, the molecule was classed as inactive in test [1], in test [4] and in test [6]. Also, the fluorescence, percent of control (lower = inhibition) in test [2] is 66.9%. Moreover, the GTP binding, percent of control in test [3] was 84.9%. This molecule also had a GTP binding signal, raw median fluorescence (lower = inhibition) (MCF (arbitrary fluorescence units)) in test [5] of 108.

Consider `Cc1cc(C(F)F)n2nc(C(=O)Nc3ccc(S(=O)(=O)N4CCCCCC4)cc3)nc2n1`, for which the molecule was classed as inactive in test [1], in test [4] and in test [6]. For the same molecule, the fluorescence, percent of control (lower = inhibition) in test [2] stood at 36.8%. This molecule also returned a GTP binding, percent of control in test [3] of 82.1%. Moreover, the GTP binding signal, raw median fluorescence (lower = inhibition) (MCF (arbitrary fluorescence units)) in test [5] was determined as 257.

Regarding `CCCOc1ccc(OCCSc2nc3ccccc3n2CC(=O)O)cc1`, the molecule was classed as inactive in test [1], in test [4] and in test [6]. In addition, the fluorescence, percent of control (lower = inhibition) in test [2] was found to be 60.2%. In test [3], the GTP binding, percent of control worked out at 87.7%. This molecule displayed a GTP binding signal, raw median fluorescence (lower = inhibition) (MCF (arbitrary fluorescence units)) in test [5] of 35.1.

Regarding `CCOC(=O)c1sc(NC(=O)CSc2nnc(Cc3ccccc3)o2)c(C#N)c1C`, the result in test [1], in test [4] and in test [6] was inactive. For the same molecule, the fluorescence, percent of control (lower = inhibition) in test [2] amounted to 36.5%. The molecule also gave a GTP binding, percent of control in test [3] of 56.1%. The molecule further showed a GTP binding signal, raw median fluorescence (lower = inhibition) (MCF (arbitrary fluorescence units)) in test [5] of 118.

On to `COc1cc(/C=N/NC(=O)CN(Cc2ccccc2)S(=O)(=O)c2ccc3c(c2)OCCO3)ccc1O`, for which the outcome in test [1], in test [4] and in test [6] was inactive. The fluorescence, percent of control (lower = inhibition) in test [2] amounted to 40.1%. In test [3], this molecule yielded a GTP binding, percent of control of 52.5%. Further, the GTP binding signal, raw median fluorescence (lower = inhibition) (MCF (arbitrary fluorescence units)) in test [5] came out at 126.

In the case of `COc1ccc2c(C(=O)O)cn(CCOc3ccccc3C)c2c1`, the molecule was called inactive in test [1], in test [4] and in test [6]. The fluorescence, percent of control (lower = inhibition) in test [2] was determined as 64.6%. Further, the GTP binding, percent of control in test [3] was determined as 214%. For the same molecule, the GTP binding signal, raw median fluorescence (lower = inhibition) (MCF (arbitrary fluorescence units)) in test [5] was 59.2.

In the case of `Cn1c(SCCOc2ccccc2F)nc2ccccc2c1=O`, the outcome in test [1], in test [4] and in test [6] was inactive. Besides, in test [2], the fluorescence, percent of control (lower = inhibition) came out at 29.1%. The same molecule returned a GTP binding, percent of control in test [3] of 71.9%. The same molecule returned a GTP binding signal, raw median fluorescence (lower = inhibition) (MCF (arbitrary fluorescence units)) in test [5] of 158.
